Screens: PubChem, several laboratories
WT yeast gro inh = growth inhibition of WT yeast, mitochondrial fusion screen; mitochondrial fusion phenotypic screen, WT strain; actives 2.1% (n = 190,000); inhibition, % at 10 µM; in the data active = inhibition above about 58%; tested in S. cerevisiae
Lmaj promast = inhibitors of Leishmania major promastigote growth | AID 1063 | actives 9% (n = 200,000) | inhibition, % at 10 µM | Leishmania major promastigotes, resazurin fluorescence viability; in the data active = inhibition above about 50%;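 note: promastigotes grown with compound for 44 hours at 28 °C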
Insulin prom inh = TRM-6 insulin promoter activity inhibition; TRM-6 cells (human fetal islet line), insulin promoter-eGFP reporter, imaging; reporter expression induced with tamoxifen; inhibition, % at 2 µM; actives 0.9% (n = 130,000);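 active = inhibition above the mean plus 3 SD, with well images judged a real hit on visual review, cut at about 60% in these data, passing the limit was not always enough; inconclusive = inhibition over the cutoff but images rejected on review; inactive = inhibition not above the cutoff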
Insulin prom up = MIN6 insulin promoter up-regulation. actives 0.3% (n = 190,000). z-score at 5 µM. MIN6 insulin promoter-GFP reporter, high-content imaging; stronger effect = higher value. AID 1625;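 active = z-score above 3 at 5 µM with at least 500 cells counted in the well; inconclusive = wells under 500 cells, flagged as cytotoxic or low count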
Autophagy mod = autophagy modulation, high-content screen. MEF GFP-LC3 puncta imaging; test concentration mostly 10 µM. calls only at 10 µM (by protocol). actives 0.98% (n = 190,000);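 active = percentage of spot-positive cells more than 3 SD above its plate mean, without a fluorescence outlier flag or 80% toxicity; inconclusive = no clear call, values can overlap the other calls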
Lmaj promast 1uM = inhibitors of Leishmania major promastigote growth, repeat at 1 uM; L. major promastigote growth, resazurin fluorescence, 48 h; actives 13% (n = 1,100); shares compounds with Lmaj promast; inhibition, % at 1 µM;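 active = inhibition above about 50% in both repeat tests, limit read from the data; inconclusive = one repeat under the set limit, the other over it; inactive = both repeats under the set limit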
A number is an active result; 0 = inactive; ? = inconclusive; - = no result given; + = active, no number. A selection: hits, their analogues and other compounds. The true share with any hit is near 11%.

SMILES	WT yeast gro inh	Lmaj promast	Insulin prom inh	Insulin prom up	Autophagy mod	Lmaj promast 1uM
N#C/C(C(=O)N1CCCCC1)=C1/N=C(N)c2ccccc21	0	60.8	0	0	0	0
C/C(=N\OCC(=O)NCC(F)(F)F)c1cc2ccccc2o1	0	56.3	0	0	0	0
Cc1[nH]c(=O)c(C#N)c2c1CSC(C)(C)C2	0	0	0	-	0	-
CCCCOCCCNC(=O)C1CCCCC1	0	0	-	0	-	-
CC(C)(C)NC(=O)COC(=O)CCC(=O)c1cccs1	0	0	-	0	0	-
CC(C)NC(=O)CCCOc1ccc(Cl)cc1Cl	0	0	0	0	0	-
C(=N\Nc1nc2ccccc2[nH]1)/c1ccccn1	66.9	99.7	0	?	0	0
O=C(CCl)Nc1ccc2c(c1)OCO2	0	0	-	0	0	-
CCC[n+]1c(C)sc2c3c(ccc21)CCCC3	0	100	-	0	0	0
CCOC(=O)C(C)On1c(-c2cccc(Cl)c2)nc2ccc([N+](=O)[O-])cc21 (centres undefined)	0	95.2	0	0	0	0
COc1cc2c(C#N)c(N3CCN(c4ccccc4OC)CC3)nc(N)c2c(N)n1	0	73.2	-	0	0	0
CCOc1ccc(NC(=S)Nc2ccc(OCC)cc2)cc1	0	0	-	0	0	-
CCN(CC)C(=S)SSC(=S)N(CC)CC	0	100.3	0	-	0	98.0
CCN(CC)C(=O)n1cnc(-c2ccccc2)c1-c1ccccc1	0	69.0	0	0	0	0
COc1cc(/C=N/NC2=NC(C)(C)Cc3ccccc32)cc(OC)c1OC	0	0	0	0	0	-
Cc1ccc(C2CC(=O)N3CN(Cc4ccco4)CSC3=C2C#N)cc1 (centres undefined)	0	0	0	0	0	-
CCN1C(=O)N(c2cccc3ccccc23)C(C)=CC1(C)C	0	50.7	0	0	0	0
Cc1c([N+](=O)[O-])cc(C(=O)Oc2cccc(C(=S)N3CCOCC3)c2)cc1[N+](=O)[O-]	0	0	0	0	0	-
NNc1nc(-c2ccccc2)cc(-c2ccccc2)n1	69.8	91.0	-	0	0	0
CCCN1C(=O)c2[nH]nc(-c3cc(Cl)c(C)cc3O)c2C1c1ccc(O)c(OC)c1 (centres undefined)	-	-	-	0	-	-
Cc1[nH]c2ccccc2c1/C=C/c1cc[n+](C)cc1	0	65.4	0	-	0	0
Cc1ccc(Cn2c(/C=C/c3ccco3)nc3ccccc32)cc1	0	0	-	0	0	-
COc1ccc(CSC2=NCCN2)cc1Cl	0	99.4	0	0	0	0
Cc1ccc(Cl)cc1NC(=S)N(Cc1ccco1)C(C)c1cccs1 (centres undefined)	0	0	0	0	0	-
Cc1ccc(-c2cc(C(F)(F)F)n3ncc(C(=O)N4CCCc5ccccc54)c3n2)cc1	0	0	0	0	0	-
SMILES	WT yeast gro inh	Lmaj promast	Insulin prom inh	Insulin prom up	Autophagy mod	Lmaj promast 1uM
CC(C)CCN(C)C1CCN(S(=O)(=O)c2cccc(C(F)(F)F)c2)CC1	0	93.4	0	-	0	80.1
C/C(=N\N1CCN(C2c3ccccc3-c3ccccc32)CC1)c1cccnc1	0	0	0	0	0	-
Cc1ccc(C2CC(C(F)(F)F)n3nc(C(=O)NCC4CCCO4)cc3N2)cc1 (centres undefined)	-	0	0	0	0	-
CC1(C)CC(=O)C2=C(C1)NC1=C(C(=O)c3ccccc31)C2c1cc([N+](=O)[O-])ccc1O (centres undefined)	-	-	-	0	-	-
COc1ccc(C2=NOC(C(=O)O)C2)cc1 (centres undefined)	0	0	0	-	0	-
COc1ccc(-c2nc(NC(=O)c3cc(C(C)(C)C)nn3C)sc2C)cc1	0	70.2	-	0	0	0
COC(=O)c1ccc2c(c1)C(C)(C)C(/C=C/c1ccc(OC)c(OC)c1OC)=[N+]2C	0	100.6	0	?	+	101.2
COc1c(F)c(F)c(C(=O)Nc2ccc(-c3nc4ccccc4[nH]3)cc2)c(F)c1F	0	0	-	0	0	-
Cc1ccc(-c2nnc3cccc(Cl)n23)cc1	0	0	-	0	0	-
CCn1c(C)c(P(c2ccccc2)c2ccccc2)[n+]2ccccc12	0	94.5	0	?	0	0
COc1cc2c(cc1NC(=S)NC(=O)c1c(OC)cccc1OC)oc1ccccc12	0	87.9	0	0	0	0
NC(=O)N/N=C/c1ccc(N2CCOCC2)s1	0	59.7	0	0	0	0
CC12CCCCN1CCCc1c2[nH]c2ccccc12 (centres undefined)	0	64.4	-	0	0	0
O=[N+]([O-])c1ccc(O)c2ncccc12	0	96.3	0	-	0	0
CCOC(=O)c1cc(-c2ccc(OC)cc2)nc2c1c(C)nn2CCC(N)=S	0	0	0	0	0	-
CCC(C)NC(=O)CNC(=S)N(Cc1ccccc1F)C1CCCCC1 (centres undefined)	0	0	-	-	0	-
O=C(COC(=O)c1ccc(F)cc1)Nc1ccc(Cl)cn1	-	-	-	0	-	-
Cc1cc(C)nc(/N=c2/ssnc2Cl)c1	63.1	99.4	-	0	0	93.6
COc1ccc(CN(C(=O)c2cnccn2)C(C(=O)Nc2ccc(F)cc2)c2ccccc2)cc1 (centres undefined)	0	62	0	-	0	0
Cc1cccc(C(=O)Oc2ccc(/C=N/NC(=O)c3ccccc3O)cc2)c1	0	0	0	-	0	-
C1CCC(C(CC2CCCCN2)C2CCCCC2)CC1 (centres undefined)	0	100.5	0	-	+	0
CC(C)c1ccccc1NC(=O)COC(=O)Cc1c[nH]c2ccccc12	0	50.4	0	0	0	0
C=CCNc1nc(Cl)nc(Nc2ccc([N+](=O)[O-])cc2)n1	0	0	-	0	0	-
CCOC(=O)c1c(C)oc2ccc(O)c(CN3CCCCC3)c12	0	87.7	0	0	0	0
O=C(/C=C/c1cccc([N+](=O)[O-])c1)Nc1ccc(NC(=O)c2cccs2)cc1	0	0	-	0	0	-
SMILES	WT yeast gro inh	Lmaj promast	Insulin prom inh	Insulin prom up	Autophagy mod	Lmaj promast 1uM
CN(C)S(=O)(=O)c1cccc(-c2nn(-c3ccccc3)cc2/C=C(/C#N)C(=O)NCc2ccco2)c1	0	0	-	0	0	-
O=C1NC(Cc2ccccc2)C(=O)N1CC(=O)N1CCCc2ccccc21 (centres undefined)	0	0	-	0	0	-
Cc1c(Cl)cccc1N/C(SCC(=O)N1CCCCCC1)=C(/C#N)c1nc2ccccc2s1	0	99.6	-	?	0	0
N#Cc1c(Cl)nc(SCc2ccccc2)nc1-c1ccccc1	0	0	0	0	0	-
c1cnc2c(C3NCCc4c3[nH]c3ccccc43)cccc2c1 (centres undefined)	0	0	-	0	0	-
CC(CCc1ccc(O)cc1)N(C)CCc1ccccc1 (centres undefined)	0	94.1	-	-	0	0
COc1cccc(N(CC(=O)NCCSc2ccc(Cl)cc2)S(C)(=O)=O)c1	0	0	0	0	0	-
Cn1nc(-c2ccc(Cl)cc2)nc2c(=O)n(C)c(=O)nc1-2	0	50	0	0	0	81
COCCCC/C(=N\OCCN)c1ccc(C(F)(F)F)cc1	0	80.2	0	0	0	0
COc1ccc(NC(=O)COC(=O)/C=C/c2cnc3ccccc3n2)cc1	0	0	-	-	0	-
COc1cc(NC(C)CCCN)c2ncccc2c1Oc1ccccc1 (centres undefined)	0	100.5	0	0	0	100.5
CC(=O)Nc1ccc(CN2CCCC(CO)(Cc3cccc(Cl)c3)C2)cc1 (centres undefined)	-	-	-	0	-	-
